Outcome and AC50 data for two compounds are collected here from PubChem BioAssay (EPA / NIEHS).

Read-out in assay [1]: Interferon-inducible T-cell alpha chemoattractant (ITAC), CXCL11 (gene 6373)
Put plainly: BSK_BE3C_ITAC: BioMAP Diversity Plus: BE3C Assay for Interferon-inducible T-cell alpha chemoattractant (ITAC) Biomarker Activity (AID 2284279). Particulars: primary human bronchial epithelial cells. The method, then:
(§1) BSK_BE3C is a cell-based, multiplexed-readout assay that uses bronchial epithelial cell, a human lung primary cell, with measurements taken at 24 hours after chemical dosing in a 96-well plate.BSK_BE3C_ITAC is an assay component measured in the BSK_BE3C assay. It measures I-TAC antibody related to regulation of gene expression using ELISA technology.Data from the assay component BSK_BE3C_ITAC was analyzed at the endpoint, BSK_BE3C_ITAC, in the positive analysis fitting direction relative to DMSO as the negative control and baseline of activity. Using a type of binding reporter, gain or loss-of-signal activity can be used to understand protein changes. […]
(§2) The levels of cell surface (or secreted, indicated by the prefix "s") biomarker endpoints were measured by ELISA. Overt cytotoxicity to cells in confluent adherent cultures (all systems other than the BT system) was assessed by measuring total protein levels using sulforhodamine B (SRB) staining in parallel cultures at the time of biomarker measurements, indicated as SRB endpoints. For proliferation assays for adherent cell types, individual cell types are cultured at sub-confluence and relative cell numbers quantified by SRB staining at time points optimized for each system (48 h: 3C and CASM3C systems; 72 h: BT and HDF3CGF systems; 96 h: SAg system). […] Plates were read after 6 h.

Read-out in assay [2]: Interleukin-8 (IL8), CXCL8 (gene 3576)
Put plainly: BSK_BE3C_IL8: BioMAP Diversity Plus: BE3C Assay for Interleukin-8 (IL8) Biomarker Activity (AID 2284280). Particulars: primary human bronchial epithelial cells. The gist of the method:
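ELISA read-out of IL-8 in human lung bronchial epithelial primary cell cultures, 24 h post-dosing; endpoint analysed as signal increase relative to DMSO baseline.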

Read-out in assay [3]: Epidermal growth factor receptor (EGFR), EGFR (gene 1956)
Put plainly: BSK_BE3C_EGFR: BioMAP Diversity Plus: BE3C Assay for Epidermal growth factor receptor (EGFR) Biomarker Activity (AID 2284281). Particulars: primary human bronchial epithelial cells. An outline of the steps: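 Primary human lung bronchial epithelial cells; compound, 24 h; EGFR measured by ELISA; positive-direction fit vs DMSO baseline.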

Read-out in the next assay: KRT18 (gene 3875)
Put plainly: BSK_BE3C_Keratin818: BioMAP Diversity Plus: BE3C Assay for Keratin 818 Biomarker Activity (AID 2284282). Particulars: primary human bronchial epithelial cells. The method, then: as §1, with “plate.BSK_BE3C_Keratin818” for “plate.BSK_BE3C_ITAC”, “Keratin 8/18” for “I-TAC”, “BSK_BE3C_Keratin818” for “BSK_BE3C_ITAC”, “BSK_BE3C_Keratin818,” for “BSK_BE3C_ITAC,”
as §2

Read-out in assay [4]: Matrix Metallopeptidase 9 (MMP9), MMP9 (gene 4318)
The assay can be described thus: BSK_BE3C_MMP9: BioMAP Diversity Plus: BE3C Assay for Matrix Metallopeptidase 9 (MMP9) Biomarker Activity (AID 2284283). To be noted: primary human bronchial epithelial cells. The gist of the method: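 Endpoint is the ELISA MMP-9 signal in human primary bronchial epithelial cultures taken 24 h after chemical dosing. DMSO serves as negative control and baseline, with gain-of-signal fitting.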

Read-out in assay [5]: Plasminogen activator inhibitor-1 (PAI1), SERPINE1 (gene 5054)
The assay can be described thus: BSK_CASM3C_PAI1: BioMAP Diversity Plus: CASM3C Assay for Plasminogen activator inhibitor-1 (PAI1) Biomarker Activity (AID 2284284).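 Note: PAI-1 protein level measured by ELISA 24 h after dosing.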 To be noted: primary human coronary artery smooth muscle cells.

Read-out in assay [6]: Monocyte Chemoattractant Protein-1 (MCP1), CCL2 (gene 6347)
The assay can be described thus: BSK_hDFCGF_MCP1: BioMAP Diversity Plus: hDFCGF Assay for Monocyte Chemoattractant Protein-1 (MCP1) Biomarker Activity (AID 2284285). To be noted: primary human foreskin fibroblasts. An outline of the steps:
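Human foreskin fibroblasts (hDFCGF system) were exposed to compound and secreted MCP-1 was measured by ELISA after 24 hours. Activity was fitted relative to DMSO. Cytotoxicity was checked by SRB total-protein staining in parallel cultures.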

Read-out in assay [7]: Vascular cell adhesion molecule 1 (VCAM1), VCAM1 (gene 7412)
The assay can be described thus: BSK_IMphg_VCAM1: BioMAP Diversity Plus: IMphg Assay for Vascular cell adhesion molecule 1 (VCAM1) Biomarker Activity (AID 2284286). To be noted: primary human endothelial cells with macrophages. The gist of the method: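 Human venular endothelial cells co-cultured with macrophages; VCAM-1 quantified by ELISA 24 h after dosing, fitted in the positive direction against DMSO. Cytotoxicity was checked in parallel cultures by SRB total-protein staining (0.1% SRB after 10% TCA fixation, 560 nm).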

Read-out in assay [8]: Intercellular Adhesion Molecule 1 (ICAM1), ICAM1 (gene 3383)
The assay can be described thus: BSK_hDFCGF_ICAM1: BioMAP Diversity Plus: hDFCGF Assay for Intercellular Adhesion Molecule 1 (ICAM1) Biomarker Activity (AID 2284287). To be noted: primary human foreskin fibroblasts. The method, then:
BSK_hDFCGF is a cell-based, multiplexed-readout assay that uses foreskin fibroblast, a human skin primary cell, with measurements taken at 24 hours after chemical dosing in a 96-well plate.BSK_hDFCGF_ICAM1 is an assay component measured in the BSK_hDFCGF assay. It measures ICAM-1 antibody related to regulation of gene expression using ELISA technology.Data from the assay component BSK_hDFCGF_ICAM1 was analyzed at the endpoint, BSK_hDFCGF_ICAM1, in the positive analysis fitting direction relative to DMSO as the negative control and baseline of activity. Using a type of binding reporter, gain or loss-of-signal activity can be used to understand protein changes. […]
as §2

Read-out in the next assay: CD40, CD40 (gene 958)
Put plainly: BSK_IMphg_CD40: BioMAP Diversity Plus: IMphg Assay for CD40 Biomarker Activity (AID 2284288). Particulars: primary human endothelial cells with macrophages. An outline of the steps:
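Venular endothelial cells co-cultured with macrophages (human primary), CD40 measured by ELISA 24 h after dosing. Positive-direction fit vs DMSO baseline; cytotoxicity tracked by SRB total-protein staining in parallel cultures.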

Molecules are shown by their SMILES. “And” between values parts separate entries of the source, which are not always exact repeats. Equal entries are not always repeated. A structure can be active in one record and inactive in another. The source made the active and inactive calls. Rule for the calls: active = hit-call score of the fitted dose curve at least 0.9, where 1 is the maximum; inactive = score below 0.9.

For the compound `O=C(O)C(F)(F)C(F)(F)C(F)(F)C(F)(F)C(F)(F)C(F)(F)C(F)(F)F`, the outcome (in assay [1]; in [2]; in assay [3]; in the assay with KRT18 (gene 3875); in assay [4]; in assay [5]) was inactive. Further, the outcome in assay [6] was “inactive”; in assay [7], “inactive”; in assay [8], “inactive”; with CD40, CD40 (gene 958), “inactive”.

Consider `O=S(=O)(O)C(F)(F)C(F)(F)C(F)(F)C(F)(F)C(F)(F)C(F)(F)C(F)(F)C(F)(F)F`, for which the half-maximal activity concentration (AC50) (usually the midpoint of the concentration-response curve, whichever way the signal moves) in assay [1] is 40.8 µM (active) [middle of 4 runs]; in assay [2], 30 µM (active) and 7.03 µM (active) and 2.79 µM (active); in assay [3] it was 16.5 µM (active) and 11.6 µM (active) and 13.2 µM (active); in assay [4], 17.7 µM (active) [middle of 4 runs]. Moreover, the result (in assay [2]; in [3]; with KRT18 (gene 3875); in assay [5]; in [6]; in assay [7]) was inactive. Moreover, the outcome in assay [8] is “inactive”; with CD40, CD40 (gene 958), “inactive”.
